molecular target: T1, Arginase-2, mitochondrial (Homo sapiens) (UniProt P78540); test: in vitro enzyme assay to detect the production of urea directly proportional to the activity of Arginase II; type: functional; design: scale not given: in the data most compounds retested in dose-response had high values; details: 30 µM
T1 sequence (whole entry): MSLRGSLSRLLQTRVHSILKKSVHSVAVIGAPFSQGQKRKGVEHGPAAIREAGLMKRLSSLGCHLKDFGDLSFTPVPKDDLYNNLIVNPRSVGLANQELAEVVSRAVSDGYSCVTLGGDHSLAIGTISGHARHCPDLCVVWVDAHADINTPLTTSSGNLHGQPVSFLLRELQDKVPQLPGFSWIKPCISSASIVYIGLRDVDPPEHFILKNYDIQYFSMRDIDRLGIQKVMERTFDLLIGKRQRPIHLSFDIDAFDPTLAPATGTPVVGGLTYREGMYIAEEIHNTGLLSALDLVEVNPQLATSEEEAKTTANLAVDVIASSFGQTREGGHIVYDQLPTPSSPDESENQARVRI

SMILES | Percent Effect
CCn1c(NCc2ccc(OC)cc2)nc2c(C)nn(C)c2c1=O | -4.87%
O=C(NCC1CC1)[C@@H]1CCO[C@@H]2CCN(CCc3ccccc3)C[C@H]21 | 1.62%
COc1ccc(-c2nc(CN3CC(n4cccn4)C3)no2)cc1 | 0.54%
CCn1c(NCc2cccnc2)nc2c(C)nn(C)c2c1=O | 3.78%
O=C(Cn1nc2c(cc1=O)CCCC2)NC(Cc1ccccc1)C(=O)O (stereo not given) | -13.5%
COc1ccc(NC2CCc3c2[nH]c(=O)n(C2CCCCC2)c3=O)cc1 (stereo not given) | 4.87%
COCCN1CCC(c2cncc(-c3cccc(Cl)c3)n2)CC1 | 5.95%
Cc1ccc([C@@H]2CN(S(=O)(=O)c3cc(C)ccc3F)C[C@H]2N(C)C)cc1 | 2.7%
CCCn1c(NCCc2ccccc2)nc2c(C)nn(C)c2c1=O | 1.62%
CN1[C@H]2CC[C@@H]1CN(C(=O)CCc1csc(N)n1)CC2 | 3.78%
COc1ccc2c(c1)OCC(CNC(=O)NC(C)(C)C)C2 (stereo not given) | 5.95%
Cc1ccc(C(=O)N(CCC#N)Cc2ccccn2)cc1C | 3.78%
CCC(C(=O)NCc1cccnc1)N(c1cccc(C)c1)S(C)(=O)=O (stereo not given) | -0.54%
COC(=O)c1ccc(C2SC(C)=Nc3c2c(=O)[nH]n3C2CCCC2)cc1 (stereo not given) | 11.3%
Cc1cccc(-c2nc(CN3CC(n4nc(C)cc4C)C3)no2)c1 | 5.95%
FC(F)(F)C1CCc2nnc(CNCc3cccs3)n2C1 (stereo not given) | 2.7%
NS(=O)(=O)CCNC(=O)c1cc(Br)c2c(c1)OCCO2 | 8.11%
O=c1[nH]c2c(c(=O)n1C1CCCCC1)CCC2Nc1ccccn1 (stereo not given) | 5.95%
CN(C)C(=O)CN1CCC(c2cncc(-c3cccc(Cl)c3)n2)CC1 | -0.54%
Fc1ccc(CNCc2nnc3n2CC(C(F)(F)F)CC3)c(F)c1 (stereo not given) | 8.11%

SMILES | Percent Effect
CC(C)[C@H](NC(=O)Cn1nc2c(cc1=O)CCCC2)C(=O)O | 13.5%
O=C(NCc1ccccn1)[C@]12COC[C@H]1CN(Cc1cccnc1)C2 | -5.95%
CNC(=O)[C@H]1C[C@@H]2CN(C(=O)c3ccoc3)C[C@@H]2N1S(C)(=O)=O | 10.3%
CC(C)C(NC(=O)Cn1nc2c(cc1=O)CCCC2)C(=O)O (stereo not given) | 7.03%
Cc1noc(C)c1C(=O)N1CCCC(c2nccn2Cc2cscn2)C1 (stereo not given) | 5.95%
CC(C)NC(=O)[C@]12COC[C@H]1CN(Cc1cnn(C)c1)C2 | -13.5%
CC1=Nc2c(c(=O)[nH]n2C2CCCCC2)C(c2cccnc2)S1 (stereo not given) | 2.7%
CC[C@@H](NC(C)=O)C(=O)NCc1cccnc1Oc1ccccc1OC | 4.87%
CCCS(=O)(=O)N1C[C@H](N(C)Cc2ccco2)[C@@H]2OCCC[C@@H]21 | 11.3%
CS(=O)(=O)NCCC(=O)N1CCCC1c1noc(C2CC2)n1 (stereo not given) | 11.3%
Cc1ccc(C(C(=O)O)N2CCCN(Cc3ccccn3)CC2)c(F)c1 (stereo not given) | 8.11%
COc1ccc2c(c1)OCC(CNC(=O)c1ccc3[nH]nnc3c1)C2 (stereo not given) | 8.11%
Cc1cc(CN(Cc2ccccc2)CC(O)c2cccs2)on1 (stereo not given) | 3.78%
CCOCCNC(=O)c1cc(Br)c2c(c1)OCCO2 | 9.19%
CCCc1n[nH]cc1C(=O)NCC1COc2cc(OC)ccc2C1 (stereo not given) | 8.11%
CC(C)CNC(=O)c1cc(Br)c2c(c1)OCCO2 | 3.78%
COc1ncccc1CNC(=O)N(Cc1ccccc1F)C1CC1 | 5.95%
CNC(=O)CCNC(=O)c1cc(Br)c2c(c1)OCCO2 | -10.3%
CCn1c(NCc2ccccn2)nc2c(C)nn(C)c2c1=O | -5.95%
Cc1nc(NCC2CC2)nc2c1COCC21CCN(C(=O)NC(C)C)C1 (stereo not given) | 7.03%

— ChEMBL document CHEMBL3988442, “University of Dundee, Small-Polar-MMV Screening Library” (2021)
